# From ChEMBL document CHEMBL3988442, “University of Dundee, Small-Polar-MMV Screening Library” (2021)
# Molecular target: AMP-activated protein kinase, AMPK (Homo sapiens) (UniProt P54646+O43741+P54619+Q9UGJ0+Q9Y478+Q13131+Q9UGI9)
# Experiment: AMP-dependent Kinase enzyme assay. An in vitro enzyme assay that detects ADP turnover that is directly proportional to AMPK activity. This uses naive AMPK that is activated during the assay with MK-8722
# Type: functional
# Set-up: scale not given: direction of the effect not stated beside the values
# Settings: 30 µM
row,Compound,Percent Effect [%]
1,CCCNc1cc(-c2c[nH]nc2C2CCN(C(=O)C3CCC3)C2)ccn1 (stereo unspecified),43.5
2,O=C(Cc1ccsc1)N1CCC[C@@H]1Cn1c(=O)oc2ccccc21,28.3
3,Cc1ccccc1SCC(=O)Nn1cnnc1,3.33
4,Cc1cc(=O)n2nc(Oc3cccc(I)c3)sc2n1,-1.18
5,CCc1nnc(CNC(=O)CCC2CCCCN2C)s1 (stereo unspecified),-10.9
6,O=C(NCC(O)c1cccc(F)c1)C1CCN(C2CCCCC2)CC1 (stereo unspecified),-10
7,CC(CNC(=O)CCCn1cncn1)N1CCc2ccccc2C1 (stereo unspecified),14.6
8,Cc1[nH]ccc1C(=O)N1CCCC(c2ccc(C(=O)O)cc2)C1 (stereo unspecified),-0.307
9,Cc1cc(CNC(=O)NCCC(=O)N2CCCc3ccccc32)no1,-5.1
10,CS(=O)(=O)NCc1cccc(COC2CCCCC2)c1,4.87
11,COCCN1CCN(Cc2cnc(C3(C)CCCCO3)nc2)CC1 (stereo unspecified),11.3
12,CC(C(=O)N1CCCC1)N1CCN(c2ncc(Cl)cn2)CC1 (stereo unspecified),-1.02
13,CC(C)N1CCC(NC(=O)c2cn(-c3ccc(F)cc3)nn2)C1 (stereo unspecified),-3.78
14,CCOC(=O)CC1(Nc2nc(C)nc3c2cnn3C)CCCCC1,14.9
15,CC(C(=O)NCC(C)(C)c1ccc(Br)cc1)n1cncn1 (stereo unspecified),0.177
16,CC(C(N)=O)N1CCN(c2ncc(Cl)cn2)CC1 (stereo unspecified),-1.99
17,CN1CCCN(c2ccc(F)cc2CNC(=O)c2cccnc2)CC1,38.2
18,COc1ccc(C2CN(c3cc(C)ncn3)CCN2C(C)=O)cc1 (stereo unspecified),21.4
19,O=C(NCc1nccs1)N1CCOC(c2ccccc2Cl)C1 (stereo unspecified),4.45
20,Cc1cc(NC(=O)N2CCN(c3cccs3)CC2)ccc1C(N)=O,6.86
21,O=C(Nc1ccccc1C(=O)NCCN1CCOCC1)c1ccco1,-3.24
